Laboratory results from ChEMBL document CHEMBL2218924, “A broad activity screen in support of a chemogenomic map for kinase signalling research and drug discovery” (Biochem J, 2013).

How the values were obtained:
[1] = molecular target: T1, Dual specificity mitogen-activated protein kinase kinase 6 (Homo sapiens) (UniProt P52564); conditions: at 1 µM
T1 sequence (whole entry): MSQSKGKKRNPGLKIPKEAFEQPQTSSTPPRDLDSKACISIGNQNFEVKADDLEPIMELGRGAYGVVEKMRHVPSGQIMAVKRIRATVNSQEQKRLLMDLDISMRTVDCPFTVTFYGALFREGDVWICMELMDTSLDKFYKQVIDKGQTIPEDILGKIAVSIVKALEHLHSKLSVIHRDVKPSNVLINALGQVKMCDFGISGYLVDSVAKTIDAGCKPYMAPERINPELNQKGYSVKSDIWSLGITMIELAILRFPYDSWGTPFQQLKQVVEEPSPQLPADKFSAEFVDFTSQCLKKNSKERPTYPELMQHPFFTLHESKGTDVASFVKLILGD

[2] = molecular target: T1, Dual specificity mitogen-activated protein kinase kinase 6 (Homo sapiens); conditions: at 10 µM
[3] = molecular target: T2, Dual specificity mitogen-activated protein kinase kinase 7 (Homo sapiens) (UniProt O14733); conditions: at 1 µM
T2 sequence (whole entry): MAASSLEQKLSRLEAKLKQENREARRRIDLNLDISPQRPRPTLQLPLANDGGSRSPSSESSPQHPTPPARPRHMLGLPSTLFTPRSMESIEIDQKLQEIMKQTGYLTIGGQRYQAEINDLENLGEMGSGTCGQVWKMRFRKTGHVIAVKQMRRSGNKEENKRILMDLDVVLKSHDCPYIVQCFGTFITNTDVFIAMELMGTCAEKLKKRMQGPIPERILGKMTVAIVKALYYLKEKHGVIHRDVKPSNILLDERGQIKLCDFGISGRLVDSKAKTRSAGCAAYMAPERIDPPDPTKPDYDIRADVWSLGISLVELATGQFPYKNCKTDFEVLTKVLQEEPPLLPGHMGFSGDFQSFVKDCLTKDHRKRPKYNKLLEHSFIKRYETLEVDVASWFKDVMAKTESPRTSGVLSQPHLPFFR

[4] = molecular target: T2, Dual specificity mitogen-activated protein kinase kinase 7 (Homo sapiens); conditions: at 10 µM
[5] = molecular target: Myosin light chain kinase, smooth muscle (Homo sapiens) (UniProt Q15746); conditions: at 1 µM
Myosin light chain kinase, smooth muscle (Homo sapiens), sequence (Q15746 whole entry): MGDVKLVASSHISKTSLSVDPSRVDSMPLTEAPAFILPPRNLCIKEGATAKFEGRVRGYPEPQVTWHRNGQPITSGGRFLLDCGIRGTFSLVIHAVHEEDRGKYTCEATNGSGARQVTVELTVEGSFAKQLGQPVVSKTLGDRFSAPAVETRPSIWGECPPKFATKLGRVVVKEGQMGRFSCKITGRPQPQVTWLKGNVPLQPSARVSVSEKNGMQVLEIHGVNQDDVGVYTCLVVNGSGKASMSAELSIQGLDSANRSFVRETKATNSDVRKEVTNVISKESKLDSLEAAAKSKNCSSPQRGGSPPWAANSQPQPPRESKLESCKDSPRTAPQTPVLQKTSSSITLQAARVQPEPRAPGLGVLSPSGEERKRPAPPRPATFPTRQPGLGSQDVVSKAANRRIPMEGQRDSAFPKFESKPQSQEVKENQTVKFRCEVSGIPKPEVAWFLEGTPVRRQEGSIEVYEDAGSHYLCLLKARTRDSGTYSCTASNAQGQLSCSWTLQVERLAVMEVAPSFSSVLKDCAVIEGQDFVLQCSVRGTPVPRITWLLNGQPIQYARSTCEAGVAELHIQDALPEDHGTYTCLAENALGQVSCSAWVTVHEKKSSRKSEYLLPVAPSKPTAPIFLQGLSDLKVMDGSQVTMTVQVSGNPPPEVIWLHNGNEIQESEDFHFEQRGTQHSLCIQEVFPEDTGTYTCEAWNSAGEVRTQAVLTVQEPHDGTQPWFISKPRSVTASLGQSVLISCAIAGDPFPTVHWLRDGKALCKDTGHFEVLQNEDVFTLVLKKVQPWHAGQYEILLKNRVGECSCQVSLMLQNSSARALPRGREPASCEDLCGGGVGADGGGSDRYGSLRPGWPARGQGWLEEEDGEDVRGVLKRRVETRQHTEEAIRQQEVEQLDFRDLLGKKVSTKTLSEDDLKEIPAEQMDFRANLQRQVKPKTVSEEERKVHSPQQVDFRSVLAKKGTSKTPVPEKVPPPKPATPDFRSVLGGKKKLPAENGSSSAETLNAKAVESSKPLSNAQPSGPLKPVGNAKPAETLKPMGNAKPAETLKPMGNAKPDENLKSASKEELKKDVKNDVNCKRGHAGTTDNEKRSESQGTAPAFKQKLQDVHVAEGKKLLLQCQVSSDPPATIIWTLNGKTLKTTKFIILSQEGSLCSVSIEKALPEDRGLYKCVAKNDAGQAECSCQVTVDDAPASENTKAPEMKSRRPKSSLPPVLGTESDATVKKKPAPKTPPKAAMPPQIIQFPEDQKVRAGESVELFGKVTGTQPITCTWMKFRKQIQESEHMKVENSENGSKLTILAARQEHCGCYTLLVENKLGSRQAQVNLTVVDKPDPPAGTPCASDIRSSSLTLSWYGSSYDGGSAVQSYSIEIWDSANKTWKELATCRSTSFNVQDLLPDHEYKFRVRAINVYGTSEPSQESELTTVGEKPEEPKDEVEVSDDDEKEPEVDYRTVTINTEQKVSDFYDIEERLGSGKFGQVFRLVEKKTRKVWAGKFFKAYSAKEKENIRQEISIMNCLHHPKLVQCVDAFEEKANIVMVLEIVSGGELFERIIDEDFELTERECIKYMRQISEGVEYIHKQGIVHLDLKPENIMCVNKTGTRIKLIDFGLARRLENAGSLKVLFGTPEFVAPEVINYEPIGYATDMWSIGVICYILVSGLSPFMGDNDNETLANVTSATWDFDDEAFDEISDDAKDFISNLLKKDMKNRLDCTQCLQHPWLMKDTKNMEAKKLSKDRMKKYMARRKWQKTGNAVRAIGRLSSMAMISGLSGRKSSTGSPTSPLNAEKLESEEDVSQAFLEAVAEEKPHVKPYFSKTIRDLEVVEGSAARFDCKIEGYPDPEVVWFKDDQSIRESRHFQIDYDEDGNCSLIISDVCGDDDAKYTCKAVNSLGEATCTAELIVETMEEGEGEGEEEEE

[6] = molecular target: Myosin light chain kinase, smooth muscle (Homo sapiens) (UniProt Q15746); conditions: at 10 µM
[7] = molecular target: Mitogen-activated protein kinase kinase kinase 9 (Homo sapiens) (UniProt P80192); conditions: at 1 µM
Mitogen-activated protein kinase kinase kinase 9 (Homo sapiens), sequence (P80192 whole entry, looked up): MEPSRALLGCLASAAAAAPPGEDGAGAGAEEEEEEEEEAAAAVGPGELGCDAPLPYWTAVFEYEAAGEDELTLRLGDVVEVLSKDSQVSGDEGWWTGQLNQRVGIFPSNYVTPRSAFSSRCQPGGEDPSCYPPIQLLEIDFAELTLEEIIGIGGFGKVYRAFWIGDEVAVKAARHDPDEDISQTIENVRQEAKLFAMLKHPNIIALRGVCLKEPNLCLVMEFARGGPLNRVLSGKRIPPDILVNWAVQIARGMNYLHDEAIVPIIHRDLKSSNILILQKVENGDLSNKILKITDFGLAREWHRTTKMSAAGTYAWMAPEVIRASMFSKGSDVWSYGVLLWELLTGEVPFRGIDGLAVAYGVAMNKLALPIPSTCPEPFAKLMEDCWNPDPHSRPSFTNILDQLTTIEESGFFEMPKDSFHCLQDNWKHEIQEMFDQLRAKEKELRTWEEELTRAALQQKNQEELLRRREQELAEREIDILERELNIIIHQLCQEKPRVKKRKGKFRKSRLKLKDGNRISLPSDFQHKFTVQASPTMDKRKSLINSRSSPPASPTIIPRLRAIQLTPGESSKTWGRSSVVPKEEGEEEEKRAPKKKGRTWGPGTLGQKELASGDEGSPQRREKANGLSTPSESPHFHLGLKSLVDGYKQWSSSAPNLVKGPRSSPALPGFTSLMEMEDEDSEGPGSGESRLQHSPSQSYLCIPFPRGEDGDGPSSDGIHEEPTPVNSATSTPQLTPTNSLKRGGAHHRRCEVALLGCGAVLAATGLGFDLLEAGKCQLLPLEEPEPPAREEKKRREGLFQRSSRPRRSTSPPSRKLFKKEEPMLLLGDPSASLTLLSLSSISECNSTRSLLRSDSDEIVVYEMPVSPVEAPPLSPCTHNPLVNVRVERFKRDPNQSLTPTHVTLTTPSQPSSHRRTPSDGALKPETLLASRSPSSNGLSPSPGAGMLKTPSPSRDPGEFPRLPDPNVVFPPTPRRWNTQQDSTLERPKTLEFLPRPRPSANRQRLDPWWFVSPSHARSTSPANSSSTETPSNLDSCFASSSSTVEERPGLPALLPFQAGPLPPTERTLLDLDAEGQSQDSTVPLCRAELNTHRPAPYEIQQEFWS

[8] = molecular target: Mitogen-activated protein kinase kinase kinase 9 (Homo sapiens) (UniProt P80192); conditions: at 10 µM
[9] = molecular target: Serine/threonine-protein kinase MRCK alpha (Homo sapiens) (UniProt Q5VT25); conditions: at 10 µM
Serine/threonine-protein kinase MRCK alpha (Homo sapiens), sequence (Q5VT25 whole entry): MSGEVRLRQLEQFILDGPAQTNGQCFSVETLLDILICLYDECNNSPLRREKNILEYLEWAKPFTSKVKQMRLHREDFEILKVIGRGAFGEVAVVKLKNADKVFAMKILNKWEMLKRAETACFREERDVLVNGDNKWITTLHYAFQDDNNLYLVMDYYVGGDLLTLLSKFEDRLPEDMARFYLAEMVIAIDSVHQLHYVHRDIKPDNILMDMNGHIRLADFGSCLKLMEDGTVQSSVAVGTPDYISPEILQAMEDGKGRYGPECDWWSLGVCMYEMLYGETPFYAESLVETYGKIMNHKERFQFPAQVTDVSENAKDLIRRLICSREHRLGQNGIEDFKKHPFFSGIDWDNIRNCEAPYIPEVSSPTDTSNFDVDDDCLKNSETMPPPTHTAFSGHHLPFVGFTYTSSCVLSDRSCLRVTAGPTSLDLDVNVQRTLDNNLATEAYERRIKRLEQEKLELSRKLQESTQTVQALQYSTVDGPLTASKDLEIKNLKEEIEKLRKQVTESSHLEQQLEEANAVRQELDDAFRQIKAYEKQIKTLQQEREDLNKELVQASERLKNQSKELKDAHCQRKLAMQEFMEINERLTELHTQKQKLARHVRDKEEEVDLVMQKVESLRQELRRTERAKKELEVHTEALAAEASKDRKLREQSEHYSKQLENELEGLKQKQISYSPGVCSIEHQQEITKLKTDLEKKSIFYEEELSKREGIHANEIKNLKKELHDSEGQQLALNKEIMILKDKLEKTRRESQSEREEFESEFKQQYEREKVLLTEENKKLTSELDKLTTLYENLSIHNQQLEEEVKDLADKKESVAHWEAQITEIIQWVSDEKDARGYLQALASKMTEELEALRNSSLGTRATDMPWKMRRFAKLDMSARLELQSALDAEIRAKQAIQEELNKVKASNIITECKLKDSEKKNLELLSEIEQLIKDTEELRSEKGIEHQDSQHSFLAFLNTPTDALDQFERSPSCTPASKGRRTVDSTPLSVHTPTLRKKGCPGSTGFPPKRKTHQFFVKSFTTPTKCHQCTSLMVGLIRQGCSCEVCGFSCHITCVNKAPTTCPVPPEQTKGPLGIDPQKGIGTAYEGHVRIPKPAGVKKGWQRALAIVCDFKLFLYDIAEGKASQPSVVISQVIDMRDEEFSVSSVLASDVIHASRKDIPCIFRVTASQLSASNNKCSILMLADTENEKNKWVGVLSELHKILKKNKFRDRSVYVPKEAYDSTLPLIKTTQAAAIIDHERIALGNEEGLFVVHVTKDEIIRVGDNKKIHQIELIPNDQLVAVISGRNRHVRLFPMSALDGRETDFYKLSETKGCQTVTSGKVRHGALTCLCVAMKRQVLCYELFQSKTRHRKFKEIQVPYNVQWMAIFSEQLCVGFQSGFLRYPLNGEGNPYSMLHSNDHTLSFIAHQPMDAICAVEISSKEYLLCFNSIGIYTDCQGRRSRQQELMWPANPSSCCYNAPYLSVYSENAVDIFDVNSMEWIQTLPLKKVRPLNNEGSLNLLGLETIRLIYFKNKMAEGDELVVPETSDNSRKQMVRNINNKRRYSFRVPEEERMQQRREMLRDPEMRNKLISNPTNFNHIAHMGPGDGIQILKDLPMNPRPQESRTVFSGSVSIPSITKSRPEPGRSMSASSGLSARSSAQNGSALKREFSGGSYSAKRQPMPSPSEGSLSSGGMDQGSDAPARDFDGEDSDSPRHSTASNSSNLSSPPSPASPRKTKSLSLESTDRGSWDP

[10] = molecular target: Serine/threonine-protein kinase MRCK beta (Homo sapiens) (UniProt Q9Y5S2); conditions: at 1 µM
[11] = molecular target: Serine/threonine-protein kinase MRCK beta (Homo sapiens) (UniProt Q9Y5S2); conditions: at 10 µM
[12] = molecular target: Ribosomal protein S6 kinase alpha-5 (Homo sapiens) (UniProt O75582); conditions: at 1 µM
[13] = molecular target: Ribosomal protein S6 kinase alpha-5 (Homo sapiens) (UniProt O75582); conditions: at 10 µM
[14] = molecular target: Ribosomal protein S6 kinase alpha-4 (Homo sapiens) (UniProt O75676); conditions: at 1 µM
[15] = molecular target: Ribosomal protein S6 kinase alpha-4 (Homo sapiens) (UniProt O75676); conditions: at 10 µM
[16] = molecular target: T3, Serine/threonine-protein kinase 4 (Homo sapiens) (UniProt Q13043); conditions: at 1 µM
T3 sequence (whole entry): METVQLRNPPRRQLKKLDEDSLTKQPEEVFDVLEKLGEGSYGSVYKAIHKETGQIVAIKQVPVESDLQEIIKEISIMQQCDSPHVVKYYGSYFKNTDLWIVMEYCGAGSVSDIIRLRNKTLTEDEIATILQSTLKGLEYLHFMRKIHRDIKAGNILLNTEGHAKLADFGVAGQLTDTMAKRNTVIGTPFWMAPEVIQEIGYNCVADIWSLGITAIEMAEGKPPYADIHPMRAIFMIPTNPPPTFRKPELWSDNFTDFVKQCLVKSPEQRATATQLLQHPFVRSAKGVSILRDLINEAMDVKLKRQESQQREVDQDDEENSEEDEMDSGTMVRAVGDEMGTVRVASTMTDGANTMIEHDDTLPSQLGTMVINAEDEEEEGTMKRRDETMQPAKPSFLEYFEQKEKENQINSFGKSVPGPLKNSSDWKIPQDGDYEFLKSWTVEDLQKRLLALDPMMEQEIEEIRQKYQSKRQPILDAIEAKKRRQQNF

[17] = molecular target: T3, Serine/threonine-protein kinase 4 (Homo sapiens); conditions: at 10 µM
[18] = molecular target: Serine/threonine-protein kinase MRCK alpha (Homo sapiens) (UniProt Q5VT25); conditions: at 1 µM
[19] = molecular target: SRSF protein kinase 3 (Homo sapiens) (UniProt Q9UPE1); conditions: at 1 µM
[20] = molecular target: SRSF protein kinase 3 (Homo sapiens) (UniProt Q9UPE1); conditions: at 10 µM

Compound | residual activity [1] | residual activity [2] | residual activity [3] | residual activity [4] | residual activity [5] | residual activity [6] | residual activity [7] | residual activity [8] | residual activity [9] | residual activity [10] | residual activity [11] | residual activity [12] | residual activity [13] | residual activity [14] | residual activity [15] | residual activity [16] | residual activity [17] | residual activity [18] | residual activity [19] | residual activity [20]
Cn1c2ccccc2c2c3c(c4c5ccccc5n(CCC#N)c4c21)CNC3=O | 0% | 1% | 52% | 34% | 16% | 11% | 2% | 2% | 79% | 74% | 64% | 3% | 2% | 2% | 5% | 1% | 2% | – | – | –
O=C(Nc1nc2ccccc2n1CCN1CCOCC1)c1cccc([N+](=O)[O-])c1 | 73% | 137% | 75% | 87% | 78% | 83% | 77% | 75% | – | 88% | 83% | 124% | – | – | – | 88% | 77% | – | – | –
Nc1ncnc2c1c(-c1ccc(Oc3ccccc3)cc1)cn2C1CCCC1 | 85% | 89% | 95% | 79% | 63% | 45% | – | – | 118% | 90% | 69% | 126% | 67% | 83% | 59% | 76% | 48% | 107% | 106% | 96%
COc1cc2nccc(Oc3ccc(NC(=S)NC(=O)c4ccccc4C)cc3)c2cc1OC | 65% | 71% | 93% | 87% | 67% | 80% | 63% | 41% | 124% | 84% | 67% | 137% | 102% | 87% | 93% | 81% | 86% | – | – | –
Nc1ncnc2c1cnn2-c1ccccc1 | 79% | 91% | 97% | 94% | 86% | 84% | 83% | 57% | – | 95% | 83% | – | – | – | 86% | 97% | – | – | – | 23%
NC(=O)Nc1sc(-c2ccc(F)cc2)cc1C(N)=O | 97% | 41% | 96% | 44% | 92% | 31% | 9% | 1% | – | 80% | 50% | – | – | 85% | 46% | 28% | 10% | – | 96% | 67%
O=C(c1ccccc1)c1ccc(N2CCOCC2)cc1O | 85% | 79% | 98% | 85% | 88% | 87% | – | – | 100% | 91% | 82% | – | 86% | 88% | 100% | 111% | 116% | 100% | 113% | –
NCCNc1ncc(C(N)=O)c(Nc2cccc(C(F)(F)F)c2)n1 | 18% | 6% | 73% | 38% | 67% | 55% | 30% | 4% | 105% | – | – | 112% | 77% | 81% | 81% | – | – | 104% | 108% | 75%
O=c1cc(N2CCOCC2)oc2c1ccc1ccccc12 | 92% | 86% | 102% | 94% | 92% | 77% | 96% | 101% | 99% | 95% | 78% | 125% | 103% | – | 105% | 91% | 97% | 105% | – | 70%
N#C/C(=C\c1ccc(O)c(O)c1)C(=O)NCc1ccccc1 | 89% | 101% | 83% | 68% | 101% | 100% | – | – | 87% | 87% | 82% | – | 57% | 86% | 74% | – | – | – | – | 88%
O=C1Nc2ccc(Cl)cc2/C1=C/c1cc(Cl)c(O)c(Cl)c1 | 82% | 38% | 95% | 61% | 39% | 37% | 56% | 18% | 96% | 80% | 67% | – | – | 84% | 51% | 41% | 12% | 99% | 100% | 71%
O=C1NC(=O)C(c2cn(CCCO)c3ncccc23)=C1c1cnccn1 | 85% | 77% | 100% | 99% | 84% | 78% | 75% | 55% | – | – | – | – | – | – | – | 77% | 60% | – | – | –
CSc1nc(-c2ccc(F)cc2)c(-c2ccnc(NC(C)c3ccccc3)c2)[nH]1 (centres undefined) | 70% | -2% | 99% | 48% | – | 68% | 99% | 85% | – | – | 89% | – | – | 100% | 84% | – | – | – | – | 86%
O=C(NC(NC(=S)Nc1ccc(F)c([N+](=O)[O-])c1)C(Cl)(Cl)Cl)C(c1ccccc1)c1ccccc1 (centres undefined) | 135% | 80% | – | 96% | 103% | 79% | 102% | 103% | – | 97% | 87% | – | – | 95% | 94% | 92% | – | – | 98% | –
CC(C)(C)c1nc2c3ccc(F)cc3c3c(=O)[nH]ccc3c2[nH]1 | 39% | 41% | 69% | 35% | 2% | 4% | 9% | 21% | – | – | – | – | – | 36% | 44% | 8% | 10% | – | 79% | –
O=C1Cc2c([nH]c3ccc(Br)cc23)-c2ccccc2N1 | 100% | 77% | 95% | 62% | 89% | 58% | 22% | 4% | – | 72% | 52% | – | – | 82% | 63% | 44% | 35% | – | 98% | 87%
c1ccc(-c2cnc(Nc3ccc(OCCN4CCCC4)cc3)s2)cc1 | 77% | 72% | – | – | 76% | 58% | 74% | 22% | 106% | 106% | 109% | 128% | 106% | – | – | – | – | 107% | 108% | 78%
N#C/C(=C1/Nc2ccccc2S1)c1ccnc(NCCc2cccnc2)n1 | 84% | 39% | 67% | 42% | 96% | 73% | 48% | 9% | – | – | – | 112% | 68% | – | – | 81% | 84% | – | – | –
Nc1n[nH]c2nc3ccccc3nc12 | 95% | 84% | 88% | 81% | 95% | 69% | 82% | 41% | – | 86% | 92% | – | 86% | – | – | 76% | 94% | – | – | –
CC(C)[C@H](CO)Nc1nc(Nc2cc(N)cc(Cl)c2)c2ncn(C(C)C)c2n1 | 93% | 78% | 95% | – | 82% | 29% | – | – | – | 100% | 90% | 118% | 76% | – | 51% | 82% | 47% | 122% | 40% | 12%
CC(C)(C)n1nc(Cc2cccc3ccccc23)c2c(N)ncnc21 | 57% | 38% | 98% | 94% | 73% | 87% | 68% | 18% | 119% | 99% | 86% | 120% | 93% | 95% | – | 90% | 58% | 95% | 116% | 80%
O=c1c(-c2ccc(F)cc2)c(-c2ccncc2)[nH]n1-c1ccc(Cl)cc1 | 74% | 0% | 77% | 22% | – | – | – | – | – | – | – | – | – | – | – | – | – | 119% | – | –
N#Cc1c(NC(=O)c2cccc3ccccc23)sc2c1CCCC2 | 93% | 85% | 88% | 82% | – | 83% | 96% | 95% | – | 100% | – | – | – | – | 99% | – | – | – | – | –
CCN(CC)CCNC(=O)c1c(C)[nH]c(/C=C2\C(=O)Nc3ccc(Cl)cc32)c1C | 66% | 46% | – | 81% | 9% | 3% | 24% | 4% | – | – | – | 80% | 31% | 42% | 15% | 12% | 5% | – | 98% | 61%
O=C1Cc2c([nH]c3ccc([N+](=O)[O-])cc23)-c2ccccc2N1 | 79% | 77% | 73% | – | – | – | 7% | 5% | 79% | 48% | 57% | 108% | 107% | – | – | 33% | 30% | 60% | 100% | 100%
O=C(O)/C=C/c1cc(Br)c(Br)c(Br)c1Br | 99% | 84% | – | 71% | 94% | 22% | 93% | 72% | – | 106% | 90% | – | 102% | 102% | 64% | 97% | 97% | – | 124% | 100%
O=c1cc(N2CCNCC2)oc2c(-c3ccccc3)cccc12 | 92% | 89% | 100% | 79% | 93% | 95% | 88% | 104% | – | 93% | 76% | – | 94% | 93% | 103% | 98% | 99% | 86% | 103% | 89%
